NPYLR7 agonist: mosquito NPYLR7 agonism. HEK293T NPYLR7/Galpha15, GCaMP6s calcium fluorescence. activation, % at 10 µM. 270,000 tested, 0.15% active; in the data active means activation above about 40%;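 further: 0% = vehicle and 100% = reference agonist at the receptor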
mcGAS inh: blocks mouse cGAS activity. Q8C6L5. recombinant cGAS, Kinase-Glo ATP depletion luminescence. inhibition, % at 12.5 µM. 160,000 tested, 0.15% active. AID 1259399;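 further: 0% = negative control wells and 100% = reference inhibitor with no enzyme activity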
hcGAS inh: inhibitors of human cGAS; inhibition, % at 12.5 µM; 290,000 tested, 0.081% active; Q8N884; recombinant h-cGAS, ATP depletion, Kinase-Glo luminescence;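 further: 0% = vehicle reaction and 100% = reaction without DNA for no activity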
Target sequence (Q8N884 whole entry, looked up): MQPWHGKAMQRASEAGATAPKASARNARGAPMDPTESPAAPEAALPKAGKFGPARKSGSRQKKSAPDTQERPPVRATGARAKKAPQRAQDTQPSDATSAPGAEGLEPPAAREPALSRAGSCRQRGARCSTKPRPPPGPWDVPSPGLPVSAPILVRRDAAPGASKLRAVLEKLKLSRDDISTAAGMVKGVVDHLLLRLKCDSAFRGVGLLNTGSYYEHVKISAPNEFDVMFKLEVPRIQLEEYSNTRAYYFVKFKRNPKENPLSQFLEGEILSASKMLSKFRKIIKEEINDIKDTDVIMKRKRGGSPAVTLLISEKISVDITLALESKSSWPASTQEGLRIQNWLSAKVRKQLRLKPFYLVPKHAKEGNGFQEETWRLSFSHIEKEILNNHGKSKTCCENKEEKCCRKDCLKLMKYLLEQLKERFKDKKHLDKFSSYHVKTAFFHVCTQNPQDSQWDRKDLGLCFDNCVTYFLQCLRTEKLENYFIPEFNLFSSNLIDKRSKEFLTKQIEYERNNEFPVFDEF
Active calls of the source: *; ! = repeats disagree. Compounds with a hit are over-represented: about 0.3% of the library has one in this group of screens. Unless noted, no stated cut-off is given here; in the data, active means inhibition above about 40%; inactive means the rest.

c1ccn2c(Sc3ncnc4sc5c(c34)CCCC5)nnc2c1 was read as NPYLR7 agonist 4 and hcGAS inh 0.
Screening COc1ccc(OC)c(CCNc2nc3cnc(-c4cccc5ccccc45)cc3n2C)c1 returned NPYLR7 agonist 59*, mcGAS inh -7 and hcGAS inh -6.
N#CC1C(=N)SC(=N)C(C#N)C1c1cccs1 (stereo not drawn) was read as NPYLR7 agonist 27, mcGAS inh 70* and hcGAS inh 74*.
Screening COc1ccc(C)cc1CC(=O)NC(C)c1ccc(C)o1 (stereo not drawn) returned NPYLR7 agonist 1, mcGAS inh -10 and hcGAS inh -14.
Screening CCOc1cccc(/C=C(/C#N)c2nc(C)cs2)c1OC(F)F returned NPYLR7 agonist 8 and hcGAS inh -16.
C#CCN1C(=O)SC(=Cc2ccc(N3CCCCC3)o2)C1=O was read as NPYLR7 agonist 122*, mcGAS inh -3 and hcGAS inh -7.
`CCOCC1CCN(C(=O)Nc2cc(-n3cccc3)ccc2F)C1` (stereo not drawn) gave NPYLR7 agonist -21 and hcGAS inh -2.
`Cc1cccc(OCC(=O)N2CCOC(COCc3cccc(C(F)(F)F)c3)C2)c1C` (stereo not drawn) gave NPYLR7 agonist 4, mcGAS inh -6 and hcGAS inh -7.
Cc1cc(O)c(CN2CCN(C)CC2)c2c1C(=O)/C(=C/c1cc3cc(Br)ccc3o1)O2 was read as NPYLR7 agonist 4, mcGAS inh -7 and hcGAS inh -9.
`C=CCCC(=O)NC1CC(=O)N(CCc2ccc(F)cc2)C1` (stereo not drawn) gave NPYLR7 agonist 11 and hcGAS inh -9.
`N[C@@H](Cc1cc(-c2ccc(Cl)cc2Cl)cc(CP(=O)(O)O)c1O)C(=O)O` gave NPYLR7 agonist -13 and hcGAS inh 53*.
Screening Cc1csc(-c2cc3ccc(O)c(CN4CCN(CCO)CC4)c3oc2=O)n1 returned NPYLR7 agonist 69* and hcGAS inh -3.
`Cc1ccc(Cc2nc(CSc3c(F)c(F)cc(F)c3F)cs2)cc1` gave NPYLR7 agonist 24, mcGAS inh -5 and hcGAS inh -6.
`Cc1cc(C)nc(SCc2cc(=O)n3[nH]c(C)c(-c4ccccc4)c3n2)n1` gave NPYLR7 agonist -3 and hcGAS inh -11.
For COc1ccc2oc(=O)c(-c3nnc(Nc4cc(Cl)ccc4OC)s3)cc2c1 the results were NPYLR7 agonist 56*, mcGAS inh -4 and hcGAS inh -10.
CSc1nc2c(cnn2Cc2ccccc2)c(=O)[nH]1 was read as NPYLR7 agonist -5 and hcGAS inh -8.
`Cc1nc(Sc2nnc3ccccn23)c2c3c(sc2n1)CCCC3` gave NPYLR7 agonist 43*, mcGAS inh -7 and hcGAS inh -3.
`CSC(=S)N/N=C(/c1ccccc1)c1ccccn1` gave NPYLR7 agonist -1, mcGAS inh 6 and hcGAS inh 64*.
`Cc1cc(C(=O)NC(c2ccccc2)c2ccccc2)n2nc(C(C)(C)C)cc2n1` gave NPYLR7 agonist 21, mcGAS inh 59* and hcGAS inh -3.
`CC(C)Oc1ccc(S(=O)(=O)N2CCCCC2)cc1NC(=O)CCl` gave NPYLR7 agonist -11 and hcGAS inh -9.
For N#CC1C(=N)Oc2cc(O)ccc2C1C1CC=CCC1 (stereo not drawn) the results were NPYLR7 agonist 7, mcGAS inh -3 and hcGAS inh -4.
`NC(=O)c1nc(-c2ccc([N+](=O)[O-])cc2)nc2c1[nH]c(=O)n2-c1ccc(F)cc1` gave NPYLR7 agonist 2, mcGAS inh -8 and hcGAS inh -7.
`CC(=O)N1CCc2c(sc(NC(=O)Cc3ccccc3)c2-c2nc3ccccc3s2)C1` gave NPYLR7 agonist 3 and hcGAS inh -5.
For CC(C)Cc1nc(N2CCCN(C(=O)C(C)C)CC2)c2c(-c3cccc(Oc4ccccc4)c3)noc2n1 the results were NPYLR7 agonist 21, mcGAS inh -7 and hcGAS inh -3.
O=c1c2ccccc2oc2ccccc12 was read as NPYLR7 agonist 1, mcGAS inh -4 and hcGAS inh -8.
Screening CC(C)S(=O)(=O)Oc1ccc(CN(Cc2ccco2)C(=O)C2CCC2)cc1 returned mcGAS inh -11 and hcGAS inh -7.
O=c1cc(-c2ccccc2)[nH]n1-c1c(F)c(F)c(F)c(F)c1F was read as NPYLR7 agonist 5, mcGAS inh -4 and hcGAS inh -3.
`NC(=S)N/N=c1\oc2ccccc2cc1-c1nc2ccccc2[nH]1` gave NPYLR7 agonist -5 and hcGAS inh -2.
Screening O=C(Nc1nnc(SCc2cc(F)cc(F)c2)s1)C1CC1 returned NPYLR7 agonist -3, mcGAS inh 2 and hcGAS inh 2.
Cc1ccc(-n2[nH]c(C(=O)Nc3ccnc4ccnn34)cc2=O)cc1 was read as NPYLR7 agonist -1, mcGAS inh -7 and hcGAS inh 68*.
CCOc1ccccc1NC(=O)N[C@H](Cc1ccccc1)C(=O)N1CCC(C(=O)Nc2ccc(OC)cc2)CC1 was read as NPYLR7 agonist 37, mcGAS inh -7 and hcGAS inh -4.
For COc1cc(-c2nc3sc4c(c3c(=O)[nH]2)CCCS4)ccc1O the results were NPYLR7 agonist 1 and hcGAS inh -6.
Screening C=CCNc1ccc2c3c(cccc13)C(=O)N(c1ccccc1)C2=O returned NPYLR7 agonist 99*, mcGAS inh -5 and hcGAS inh -7.
For CC1(C)CC(=O)c2cc3c(N)c(C(=O)Nc4ccc(F)cc4)sc3nc2C1 the results were NPYLR7 agonist -1 and hcGAS inh -4.
`Cc1cc(C)c(S(=O)(=O)N(C)C(=O)C=C(C2CC2)C2CC2)c(C)c1` gave NPYLR7 agonist 10 and hcGAS inh -9.
Screening C=CCn1c(O)c(C=Nc2ccccc2)sc1=S returned NPYLR7 agonist -3, mcGAS inh -6 and hcGAS inh -3.
Screening O=C(NCCc1nc2ccccc2n1Cc1ccc(Cl)cc1)c1ccco1 returned NPYLR7 agonist -3, mcGAS inh 3 and hcGAS inh 20.
For NC(=NCCCCCCN=C(N)N=C(N)Nc1ccc(Cl)cc1)N=C(N)Nc1ccc(Cl)cc1 the results were NPYLR7 agonist 70*!, mcGAS inh -4 and hcGAS inh -4.
Screening CCn1c(=O)c2c(nc(/C=C/c3ccc(OC)c(OC)c3)n2C)n(CC)c1=O returned NPYLR7 agonist 85*, mcGAS inh -10 and hcGAS inh -7.
O=C(NC(c1ccc(Cl)cc1)C1CC1)c1ccco1 (stereo not drawn) was read as NPYLR7 agonist 4, mcGAS inh -8 and hcGAS inh -8.
Screening O=C(CN1CCc2ccccc2C1)NCC1CCN(c2ccccc2)C1 (stereo not drawn) returned NPYLR7 agonist -2 and hcGAS inh -13.
`N#CC1C(=N)SC(=N)C(C#N)C1c1ccc(F)cc1F` (stereo not drawn) gave NPYLR7 agonist 0, mcGAS inh 24 and hcGAS inh 18.
CC(C)C(=O)Nc1sc2c(c1-c1nc3ccccc3s1)CCN(C)C2 was read as NPYLR7 agonist 49*, mcGAS inh 0 and hcGAS inh 10.
